Results filed as inconclusive are left out. Active and inactive are the calls of the source. Calls come from the whole dose curve.

Chain of Peroxisome proliferator-activated receptor delta (Homo sapiens) (Q03181 whole entry, looked up): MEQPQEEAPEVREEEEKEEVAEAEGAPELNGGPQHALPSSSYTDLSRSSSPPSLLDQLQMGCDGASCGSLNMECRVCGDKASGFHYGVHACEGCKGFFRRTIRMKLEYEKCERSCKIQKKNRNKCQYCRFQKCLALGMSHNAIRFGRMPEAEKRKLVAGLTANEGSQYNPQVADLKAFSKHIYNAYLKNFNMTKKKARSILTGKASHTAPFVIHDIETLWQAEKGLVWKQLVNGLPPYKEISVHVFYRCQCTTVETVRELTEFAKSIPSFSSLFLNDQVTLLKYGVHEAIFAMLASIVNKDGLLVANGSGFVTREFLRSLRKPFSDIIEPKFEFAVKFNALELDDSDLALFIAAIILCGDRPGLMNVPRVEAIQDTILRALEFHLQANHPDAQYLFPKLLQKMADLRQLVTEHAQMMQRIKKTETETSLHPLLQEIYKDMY

The assay addresses Peroxisome proliferator-activated receptor delta (Homo sapiens) (UniProt Q03181). Nature of the assay: qHTS assay for small molecule agonists of peroxisome proliferator-activated receptor delta signaling (AID 588534). The settings on record: HEK293T PPARdelta-UAS-bla, beta-lactamase ratio, 18 h; series mostly up to 76.7 µM. A digest of the protocol: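 Agonist-mode beta-lactamase reporter readout (CCF4 dye, 2 h at RT) after 18 h at 37 °C exposure to a titration; Hill-equation fitting gave EC50 and maximal response.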
Turning to `Cc1cccc(Br)c1`, the result was inactive.
With `O=C1CCC(C2CCCCC2)CC1`, the outcome was inactive.
For `Cc1cccc(C)c1O` the value was “inactive”.
Regarding `CC/C=C/C#N`, the outcome was inactive.
Take `OC(CCl)CCl`: the outcome was inactive.
Regarding `Nc1nc(N)nc(-c2ccccc2)n1`, the result was inactive.
For the compound `CO[Si](CCCNCCN)(OC)OC`, the outcome was inactive.
For `CCCCCCCCCCCCCCCCCC#N` the value was “inactive”; for `c1ccc(OCCOc2ccccc2)cc1`, “inactive”.
The result for `CC(C)CCCCCCc1ccc(O)cc1` reads “inactive”.
Take `CC(C)C(=O)OC(=O)C(C)C`: the result was inactive.
On to `CCCCOC(=O)c1ccccc1`, for which the result was inactive.
Regarding `c1ccsc1`, the outcome was inactive.
On to `CCCCCCC(C)OC(=O)COc1nc(F)c(Cl)c(N)c1Cl` (stereo not given), for which the outcome was inactive.
For `O=C(/C=C/c1ccc(O)c(O)c1)OC1C[C@](O)(C(=O)O)C[C@@H](O)[C@H]1O` (stereo not given in full), the result was inactive.
On to `N[C@@H]1[C@@H](O)[C@H](O)[C@@H](CO)O[C@H]1O`, for which the result was inactive.
For `CCCCCCCCCCCCCCC1CO1` (stereo not given), the result was inactive.
Consider `CCCCN(CCCC)CCCC`, for which the outcome was inactive.
Take `Cc1cccc(C(=O)O)c1[N+](=O)[O-]`: the result was inactive.
Turning to `CCCCN(CCCC)CCCCCCN(CCCC)CCCC`, the outcome was inactive.
For `OC1CCCCC1` the value was “inactive”; for `Cc1ccc2c(c1)C(=O)OC2=O`, “inactive”.
Turning to `COC(=O)CSc1cc(N=c2sc(=O)n3n2CCCC3)c(F)cc1Cl`, the result was inactive.
Consider `C=Cc1ccccn1`, for which the result was inactive.
Take `CCCC=O`: the result was inactive.
In the case of `CC(=O)OCc1ccco1`, the outcome was inactive.
On to `Nc1ccc(Cl)cc1[N+](=O)[O-]`, for which the outcome was inactive.
Take `CCCCCCCC[Si](OCC)(OCC)OCC`: the outcome was inactive.
Regarding `C=CC(C)(O)CCCC(C)CCCC(C)CCCC(C)C` (stereo not given), the result was inactive.
Regarding `CCOC(=O)C(C)C(C)=O` (stereo not given), the result was inactive.
For `CCCCCCCCC(=O)O`, the result was inactive.
For `CC(=O)c1ccccc1[N+](=O)[O-]` the value was “inactive”; for `CCNC(=S)NCC`, “inactive”; for `Cc1cc(C(=O)O)ccc1[N+](=O)[O-]`, “inactive”.
For `C/C=C(/C)C#N` the value was “inactive”; for `O=C1CCCCC1`, “inactive”; for `Cc1cc(Nc2ccc(O)cc2)ccc1N`, “inactive”.
As to `O=C(O)c1cccc([N+](=O)[O-])c1`, the outcome was inactive.
As for `Cc1cccc([N+](=O)[O-])c1C`, the outcome was inactive.
Regarding `C[Si](Cl)(Cl)c1ccccc1`, the result was inactive.
